What all share (assay): qHTS profiling for inhibitors of Plasmodium falciparum proliferation (AID 504749); also: nearly all actives have a fitted effect of over 60% in size;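 as to activity, negative = inhibition: 0% = DMSO vehicle and full inhibition = artemisinin control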
Conditions in all cases: P. falciparum in erythrocytes, SYBR Green DNA, 72 h; series mostly up to 28.7 µM

For assay [1], the system named is CP191. The method in brief: (§1)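 Three-day growth assay of blood-stage parasites in erythrocytes (0.3% parasitemia, 2.5% hematocrit) at 37 C, 5% CO2, quantified by SYBR Green DNA staining after overnight detergent lysis.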
Assay [2] concerns CP192. The method in brief: as §1
For assay [3], the system named is CP194. The method in brief:
as §1

In assay [4] the test system is CP201. The method in brief: as §1
Assay [5] deals with CP211. The method in brief:
as §1

Assay [6] relates to CP215. The method in brief:
as §1

The test system of assay [7] is CP217. The method in brief: as §1
Assay [8] deals with CP237. The method in brief: as §1
In assay [9] the test system is CP238. The method in brief: as §1
For assay [10], the system named is CP247. The gist of the method: as §1
Assay [11] concerns CP250. The method in brief: as §1
Assay [12] relates to CP252. The method in brief: as §1
Assay [13] deals with CP256. The method in brief:
as §1

For assay [14], the system named is CP260. The method in brief: as §1
Assay [15] deals with CP262. The gist of the method: as §1
The test system of assay [16] is CP265. The method in brief:
as §1

Assay [17] has as its system CP268. The gist of the method:
as §1

Assay [18] concerns CP269. The gist of the method: as §1
For assay [19], the system named is CP266. The gist of the method:
as §1

The subject of assay [20] is CP203. The method in brief: as §1

Molecules are shown by their SMILES. Records with an inconclusive call do not appear. Unmarked numbers belong to inactive results. Calls of active or inactive are those of the source. Calls follow the shape of the dose curve; as a rule, active = well fitted inhibition curve with a large enough effect; inconclusive = small, poorly fitted or top-dose-only effect; inactive = flat fitted curve, though single readings scatter.
Potency is read from the fitted curve at half-maximal effect.

As for `CCCCC/C=C\C/C=C\C/C=C\C/C=C\CCCC(=O)NCC(=O)O`, the activity, negative = inhibition in [1] is 8.29% [at 2.67 µM]; in assay [2] it was -0.958% [at 2.67 µM]; in assay [3], 0.793% [at 2.67 µM]; in [4], 1.43% [at 2.67 µM]; in assay [5], 8.66% [at 2.67 µM]; in assay [6] it was 4.08% [at 2.67 µM]. The activity, negative = inhibition in assay [7] is -11% [at 2.67 µM]; in assay [8], 0.3% [at 2.67 µM]; in [9], -1.95% [at 2.67 µM]; in assay [10], 9.07% [at 2.67 µM]; in [11], 11.6% [at 2.67 µM]; in assay [12] it was -0.781% [at 2.67 µM]. The activity, negative = inhibition in assay [13] was 0.973% [at 2.67 µM]; in [14], 4.28% [at 2.67 µM]; in [15], 2.09% [at 2.67 µM]; in assay [16] it was 2.88% [at 2.67 µM]; in assay [17], -7.02% [at 2.67 µM]; in assay [18], 0.824% [at 2.67 µM].
With `CN1C[C@H](C(=O)N[C@]2(C)O[C@@]3(O)[C@@H]4CCCN4C(=O)[C@H](Cc4ccccc4)N3C2=O)C=C2c3cccc4[nH]cc(c34)C[C@H]21`, the Potency in assay [1] is 1.58 µM (active); in assay [2], 8.49 µM (active); in assay [3], 13.5 µM (active); in assay [4] it was 15.1 µM (active); in assay [5], 15.1 µM (active); in [6], 5.36 µM (active). The Potency in assay [7] is 1.41 µM (active); in [8], 0.224 µM (active); in assay [9], 1.41 µM (active); in assay [10], 3.55 µM (active); in [11], 3.16 µM (active); in assay [12] it was 1 µM (active). For the same compound, the Potency is 4.47 µM (active) in assay [13]; 0.282 µM (active) in [14]; 9.53 µM (active) in assay [15]; 0.631 µM (active) in assay [16]; 6.75 µM (active) in assay [17]; 4.26 µM (active) in assay [18].
Consider `C=C(C)[C@H]1CN[C@H](C(=O)O)[C@H]1CC(=O)O`, for which the Potency entry in assay [1], in [2], in [3], in assay [4], in [5] and in assay [7] was “inactive” in each case. The Potency entry in [8], in assay [9], in assay [10], in assay [11], in assay [12] and in assay [13] was “inactive” each time. Besides, the Potency entry in assay [14], in [15], in assay [16] and in assay [18] was “inactive” in each case.
With `CC(C)c1cccc(C(C)C)c1O`, the Potency entry in assay [1], in assay [2], in assay [3], in assay [4], in assay [6] and in [7] was “inactive” in each case. Further, the Potency entry in [8], in assay [9], in assay [10], in [11], in [12] and in [13] was “inactive” each time. Moreover, the Potency result in assay [14], in assay [15] and in [16] was “inactive” throughout. In addition, the call in [19] was inactive.
With `O=C(N/N=C/c1ccc([N+](=O)[O-])o1)c1cc([N+](=O)[O-])cc([N+](=O)[O-])c1O`, the Potency was 0.178 µM (active) in assay [1]; 0.0028 µM (active) in [7]; 0.0708 µM (active) in assay [9]; 0.02 µM (active) in assay [10]; 0.1 µM (active) in assay [11]; 0.251 µM (active) in assay [13]. Further, the Potency in [16] was 2.24 µM (active).
Take `O=C1Nc2ccc(Cl)cc2C(c2ccccc2)=NC1O` (stereo unspecified): the Potency result in [1], in assay [2], in assay [3], in assay [4], in assay [5] and in assay [7] was “inactive” each time. Moreover, the Potency entry in assay [8], in [9], in [10], in assay [11], in [12] and in assay [13] was “inactive” each time. Further, the Potency entry in [14], in assay [15], in assay [16], in assay [17] and in assay [18] was “inactive” each time. Moreover, the result in assay [19] was inactive.
With `O=C1c2ccccc2C(=O)c2ccccc21`, the Potency result in assay [2], in assay [3], in assay [4], in assay [20], in [5] and in assay [6] was “inactive” each time. For the same compound, the Potency entry in [7], in assay [8], in [9], in [10], in assay [11] and in [12] was “inactive” throughout. In addition, the Potency entry in [13], in assay [15] and in assay [17] was “inactive” throughout. In addition, the Potency in assay [16] is 10 µM (active). Besides, the call in assay [19] was inactive.
As to `C=CCN1C[C@H](C)N([C@H](c2ccc(C(=O)N(CC)CC)cc2)c2cccc(OC)c2)C[C@H]1C`, the Potency entry in assay [2], in assay [3], in [4], in assay [20], in assay [5] and in [6] was “inactive” each time. For the same compound, the Potency entry in [9], in [17] and in assay [18] was “inactive” each time. Also, the Potency in assay [8] is 12.6 µM (active). Also, in assay [19], the compound was classed as inactive.
